# Experimental data as given in article PMC7862700, “An all-to-all approach to the identification of sequence-specific readers for epigenetic DNA modifications on cytosine”.
# How the values were obtained:
# Test in all cases: DAPPL (digital affinity profiling via proximity ligation, sequencing); 10 mM Tris-HCl pH 7.5, 50 mM NaCl, 1 mM DTT, 4% glycerol, room temperature, 30 min; GST-TFs on glutathione beads, 16-mer random dsDNA library, 0.1% formaldehyde crosslink after washing; high values mean tight binding
# FLI1 = biological target: T1, FLI1 (Homo sapiens, UniProt Q01543 1-452); details: protein: recombinant; tags: N-terminal GST; dsDNA, one strand shown
# T1 sequence: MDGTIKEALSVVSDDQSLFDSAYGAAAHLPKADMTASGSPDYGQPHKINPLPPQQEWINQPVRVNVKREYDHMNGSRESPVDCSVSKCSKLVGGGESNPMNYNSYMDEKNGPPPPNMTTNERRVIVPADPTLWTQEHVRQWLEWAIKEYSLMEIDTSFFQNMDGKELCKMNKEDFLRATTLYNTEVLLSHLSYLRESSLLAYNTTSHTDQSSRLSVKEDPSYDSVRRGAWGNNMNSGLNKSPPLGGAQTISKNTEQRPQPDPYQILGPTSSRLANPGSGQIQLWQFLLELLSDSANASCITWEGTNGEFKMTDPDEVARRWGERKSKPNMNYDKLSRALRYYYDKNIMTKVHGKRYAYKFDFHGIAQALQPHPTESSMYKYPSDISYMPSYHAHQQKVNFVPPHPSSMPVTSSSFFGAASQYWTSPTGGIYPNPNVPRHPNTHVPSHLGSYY
# Method in brief: (§1)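 Binding signal is defined as a hexamer's read frequency for one factor over its frequency for the tag-only sample. To obtain reads, GST-fused human transcription factors were expressed in yeast, captured on glutathione beads, barcoded with DNA and pooled with that sample. Pools met 200 nmole of a 16-mer random double-stranded DNA library in Tris/NaCl/DTT/glycerol buffer for 30 min at room temperature before washing, 0.1% formaldehyde crosslinking, proximity ligation (BsaI/T4 ligase, 1 h, 37 °C), PCR and Illumina NextSeq500 sequencing.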
# ELK1 = biological target: T2, ELK1 (Homo sapiens, UniProt P19419 1-428); details: protein: recombinant; tags: N-terminal GST; dsDNA, one strand shown
# T2 sequence: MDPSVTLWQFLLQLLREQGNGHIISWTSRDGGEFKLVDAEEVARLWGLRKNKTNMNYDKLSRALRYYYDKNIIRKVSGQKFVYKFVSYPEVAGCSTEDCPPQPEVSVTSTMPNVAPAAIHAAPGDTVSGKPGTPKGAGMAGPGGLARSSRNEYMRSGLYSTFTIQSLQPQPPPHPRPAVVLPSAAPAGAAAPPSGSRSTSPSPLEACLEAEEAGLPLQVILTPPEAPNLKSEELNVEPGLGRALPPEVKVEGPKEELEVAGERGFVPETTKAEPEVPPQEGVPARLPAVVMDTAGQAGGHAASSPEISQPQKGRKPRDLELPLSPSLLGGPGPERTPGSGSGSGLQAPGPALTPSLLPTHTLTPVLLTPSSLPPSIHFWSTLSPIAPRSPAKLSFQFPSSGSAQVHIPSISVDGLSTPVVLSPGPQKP
# Method in brief: as §1
# GABPA = biological target: T3, GABPA (Homo sapiens, UniProt Q06546 1-454); details: protein: recombinant; tags: N-terminal GST; dsDNA, one strand shown
# T3 sequence: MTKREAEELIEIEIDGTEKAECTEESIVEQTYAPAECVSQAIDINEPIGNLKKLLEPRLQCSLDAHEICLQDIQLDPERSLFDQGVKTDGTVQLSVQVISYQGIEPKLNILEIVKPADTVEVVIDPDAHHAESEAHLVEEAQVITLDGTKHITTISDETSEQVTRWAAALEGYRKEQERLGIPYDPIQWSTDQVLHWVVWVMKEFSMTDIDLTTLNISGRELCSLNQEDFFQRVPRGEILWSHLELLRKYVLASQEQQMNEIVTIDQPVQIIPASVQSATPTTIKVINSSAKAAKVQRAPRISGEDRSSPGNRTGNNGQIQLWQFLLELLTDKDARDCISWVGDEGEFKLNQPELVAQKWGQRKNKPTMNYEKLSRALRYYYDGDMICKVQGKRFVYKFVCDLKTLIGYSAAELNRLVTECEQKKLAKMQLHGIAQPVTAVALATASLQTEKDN
# Method in brief: as §1
# ERG = biological target: T4, ERG (Homo sapiens, UniProt P11308 1-479); details: protein: recombinant; tags: N-terminal GST; dsDNA, one strand shown
# T4 sequence: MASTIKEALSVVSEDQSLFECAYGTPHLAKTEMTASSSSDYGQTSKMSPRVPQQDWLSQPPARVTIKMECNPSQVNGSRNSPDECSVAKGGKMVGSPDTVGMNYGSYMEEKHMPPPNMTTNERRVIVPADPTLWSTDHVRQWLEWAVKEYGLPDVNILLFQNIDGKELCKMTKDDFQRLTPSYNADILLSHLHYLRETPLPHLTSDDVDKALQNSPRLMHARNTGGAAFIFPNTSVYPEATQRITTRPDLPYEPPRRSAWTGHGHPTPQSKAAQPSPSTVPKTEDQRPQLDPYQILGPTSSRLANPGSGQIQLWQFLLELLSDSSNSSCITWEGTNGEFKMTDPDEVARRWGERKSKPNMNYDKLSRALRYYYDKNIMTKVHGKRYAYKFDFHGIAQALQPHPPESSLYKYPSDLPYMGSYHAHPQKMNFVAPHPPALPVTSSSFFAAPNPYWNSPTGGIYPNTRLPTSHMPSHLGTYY
# Method in brief: as §1
# ELF1 = ELF1 (Homo sapiens, UniProt P32519 1-619); details: protein: recombinant; tags: N-terminal GST; dsDNA, one strand shown
# Method in brief: as §1
# EHF = biological target: T5, EHF (Homo sapiens, UniProt Q9NZC4 1-300); details: protein: recombinant; tags: N-terminal GST; dsDNA, one strand shown
# T5 sequence: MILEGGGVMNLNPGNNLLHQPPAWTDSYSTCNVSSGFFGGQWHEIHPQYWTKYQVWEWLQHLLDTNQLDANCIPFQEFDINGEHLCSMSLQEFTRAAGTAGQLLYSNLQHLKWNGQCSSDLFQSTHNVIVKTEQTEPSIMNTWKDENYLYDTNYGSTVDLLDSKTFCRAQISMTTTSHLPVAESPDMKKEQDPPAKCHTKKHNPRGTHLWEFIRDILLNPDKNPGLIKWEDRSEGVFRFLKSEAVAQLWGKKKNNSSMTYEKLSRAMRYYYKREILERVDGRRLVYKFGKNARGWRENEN
# Method in brief: as §1
# SPI1 = SPI1 (Homo sapiens, UniProt P17947 1-270); details: protein: recombinant; tags: N-terminal GST; dsDNA, one strand shown
# Method in brief: as §1
# SPIB = SPIB (Homo sapiens, UniProt Q01892 1-262); details: protein: recombinant; tags: N-terminal GST; dsDNA, one strand shown
# Method in brief: as §1
# ELK3 = biological target: T6, ELK3 (Homo sapiens, UniProt P41970 1-407); details: protein: recombinant; tags: N-terminal GST; dsDNA, one strand shown
# T6 sequence: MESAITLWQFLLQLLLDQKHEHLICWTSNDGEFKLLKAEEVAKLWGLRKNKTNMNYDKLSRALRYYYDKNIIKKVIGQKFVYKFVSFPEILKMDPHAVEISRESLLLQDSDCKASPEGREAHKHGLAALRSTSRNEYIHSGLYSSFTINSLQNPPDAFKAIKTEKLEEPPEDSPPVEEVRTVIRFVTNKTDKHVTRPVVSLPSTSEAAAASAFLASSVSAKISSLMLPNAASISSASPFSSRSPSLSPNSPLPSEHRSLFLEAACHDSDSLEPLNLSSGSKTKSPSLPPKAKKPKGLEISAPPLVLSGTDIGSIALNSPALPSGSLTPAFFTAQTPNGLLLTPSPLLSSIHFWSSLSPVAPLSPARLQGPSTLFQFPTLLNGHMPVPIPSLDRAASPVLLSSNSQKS
# Method in brief: as §1
# FEV = biological target: T7, FEV (Homo sapiens, UniProt Q99581 1-238); details: protein: recombinant; tags: N-terminal GST; dsDNA, one strand shown
# T7 sequence: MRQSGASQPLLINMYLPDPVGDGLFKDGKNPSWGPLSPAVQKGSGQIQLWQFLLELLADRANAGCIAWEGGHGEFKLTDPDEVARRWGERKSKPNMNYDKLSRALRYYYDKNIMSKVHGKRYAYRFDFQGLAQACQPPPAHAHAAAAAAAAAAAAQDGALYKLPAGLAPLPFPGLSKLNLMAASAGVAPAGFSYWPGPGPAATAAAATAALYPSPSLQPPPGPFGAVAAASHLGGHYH
# Method in brief: as §1
# ETV5 = ETV5 (Homo sapiens, UniProt P41161 1-510); details: protein: recombinant; tags: N-terminal GST; dsDNA, one strand shown
# Method in brief: as §1
# HSF1 = HSF1 (Homo sapiens, UniProt Q00613 1-529); details: protein: recombinant; tags: N-terminal GST; chain copies: 3; dsDNA, one strand shown
# Method in brief: as §1
# SPIC = biological target: T8, SPIC (Homo sapiens, UniProt Q8N5J4 1-248); details: protein: recombinant; tags: N-terminal GST; dsDNA, one strand shown
# T8 sequence: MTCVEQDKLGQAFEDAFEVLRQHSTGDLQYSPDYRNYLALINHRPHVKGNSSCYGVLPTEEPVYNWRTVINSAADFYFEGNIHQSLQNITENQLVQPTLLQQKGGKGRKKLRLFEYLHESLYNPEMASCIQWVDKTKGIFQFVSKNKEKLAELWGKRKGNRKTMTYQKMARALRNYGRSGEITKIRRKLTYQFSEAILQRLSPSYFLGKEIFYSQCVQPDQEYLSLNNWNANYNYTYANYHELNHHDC
# Method in brief: as §1
# ELF4 = ELF4 (Homo sapiens, UniProt Q99607 1-663); details: protein: recombinant; tags: N-terminal GST; dsDNA, one strand shown
# Method in brief: as §1
# ELK4 = biological target: T9, ELK4 (Homo sapiens, UniProt P28324-2 1-405); details: protein: recombinant; tags: N-terminal GST; dsDNA, one strand shown
# T9 sequence: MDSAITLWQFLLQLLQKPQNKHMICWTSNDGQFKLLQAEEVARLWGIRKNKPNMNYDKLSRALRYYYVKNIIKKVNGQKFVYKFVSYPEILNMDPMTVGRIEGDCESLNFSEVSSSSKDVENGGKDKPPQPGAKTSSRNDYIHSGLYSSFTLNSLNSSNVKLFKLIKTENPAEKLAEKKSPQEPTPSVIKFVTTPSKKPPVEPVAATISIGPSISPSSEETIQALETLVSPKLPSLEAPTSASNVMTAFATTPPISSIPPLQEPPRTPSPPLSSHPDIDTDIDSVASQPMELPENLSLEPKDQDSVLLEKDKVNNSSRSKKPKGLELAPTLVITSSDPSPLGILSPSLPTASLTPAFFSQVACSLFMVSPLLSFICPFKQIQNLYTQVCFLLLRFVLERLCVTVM
# Method in brief: as §1
# ETV2 = biological target: T10, ETV2 (Homo sapiens, UniProt O00321 1-342); details: protein: recombinant; tags: N-terminal GST; dsDNA, one strand shown
# T10 sequence: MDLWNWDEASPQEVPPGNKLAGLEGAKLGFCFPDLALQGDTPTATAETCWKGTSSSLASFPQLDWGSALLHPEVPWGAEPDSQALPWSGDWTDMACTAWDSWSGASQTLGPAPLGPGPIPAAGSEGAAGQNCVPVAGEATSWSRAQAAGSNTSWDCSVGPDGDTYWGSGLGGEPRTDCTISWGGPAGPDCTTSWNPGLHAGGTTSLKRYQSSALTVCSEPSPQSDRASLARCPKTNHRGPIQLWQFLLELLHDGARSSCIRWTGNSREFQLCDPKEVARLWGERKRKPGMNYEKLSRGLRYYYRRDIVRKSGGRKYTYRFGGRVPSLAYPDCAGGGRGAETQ
# Method in brief: as §1
# ELF3 = biological target: T11, ELF3 (Homo sapiens, UniProt P78545 1-371); details: protein: recombinant; tags: N-terminal GST; dsDNA, one strand shown
# T11 sequence: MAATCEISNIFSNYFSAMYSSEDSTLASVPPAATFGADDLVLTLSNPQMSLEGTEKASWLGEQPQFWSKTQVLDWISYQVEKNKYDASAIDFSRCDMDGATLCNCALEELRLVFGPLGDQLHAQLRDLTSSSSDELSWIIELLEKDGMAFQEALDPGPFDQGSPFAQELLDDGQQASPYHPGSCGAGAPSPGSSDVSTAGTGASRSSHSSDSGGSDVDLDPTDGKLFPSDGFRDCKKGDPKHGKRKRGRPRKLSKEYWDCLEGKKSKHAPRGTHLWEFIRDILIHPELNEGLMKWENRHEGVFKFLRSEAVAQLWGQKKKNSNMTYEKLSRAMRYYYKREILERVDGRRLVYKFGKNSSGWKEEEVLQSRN
# Method in brief: as §1
# CRX = CRX (Homo sapiens, UniProt O43186 1-299); details: protein: recombinant; tags: N-terminal GST; dsDNA, one strand shown
# Method in brief: as §1
# ETV1 = ETV1 (Homo sapiens, UniProt P50549 1-477); details: protein: recombinant; tags: N-terminal GST; dsDNA, one strand shown
# Method in brief: as §1
# Chain of SPIB (Q01892 whole entry): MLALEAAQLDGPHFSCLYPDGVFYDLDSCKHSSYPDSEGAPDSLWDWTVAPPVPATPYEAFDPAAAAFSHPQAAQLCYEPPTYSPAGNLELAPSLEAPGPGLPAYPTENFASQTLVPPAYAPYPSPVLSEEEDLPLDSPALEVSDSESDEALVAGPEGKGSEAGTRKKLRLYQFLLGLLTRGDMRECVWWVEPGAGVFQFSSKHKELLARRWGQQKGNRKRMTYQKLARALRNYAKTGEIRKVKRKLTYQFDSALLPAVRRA
# Chain of CRX (O43186 whole entry): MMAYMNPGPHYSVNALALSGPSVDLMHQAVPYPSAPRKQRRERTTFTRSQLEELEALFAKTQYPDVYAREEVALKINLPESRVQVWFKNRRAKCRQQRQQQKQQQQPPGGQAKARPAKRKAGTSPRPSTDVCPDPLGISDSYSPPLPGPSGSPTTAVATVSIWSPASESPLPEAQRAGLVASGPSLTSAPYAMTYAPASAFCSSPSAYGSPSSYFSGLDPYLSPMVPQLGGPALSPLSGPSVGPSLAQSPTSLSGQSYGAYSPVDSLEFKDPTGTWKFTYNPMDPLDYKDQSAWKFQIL
# Chain of ETV1 (P50549 whole entry): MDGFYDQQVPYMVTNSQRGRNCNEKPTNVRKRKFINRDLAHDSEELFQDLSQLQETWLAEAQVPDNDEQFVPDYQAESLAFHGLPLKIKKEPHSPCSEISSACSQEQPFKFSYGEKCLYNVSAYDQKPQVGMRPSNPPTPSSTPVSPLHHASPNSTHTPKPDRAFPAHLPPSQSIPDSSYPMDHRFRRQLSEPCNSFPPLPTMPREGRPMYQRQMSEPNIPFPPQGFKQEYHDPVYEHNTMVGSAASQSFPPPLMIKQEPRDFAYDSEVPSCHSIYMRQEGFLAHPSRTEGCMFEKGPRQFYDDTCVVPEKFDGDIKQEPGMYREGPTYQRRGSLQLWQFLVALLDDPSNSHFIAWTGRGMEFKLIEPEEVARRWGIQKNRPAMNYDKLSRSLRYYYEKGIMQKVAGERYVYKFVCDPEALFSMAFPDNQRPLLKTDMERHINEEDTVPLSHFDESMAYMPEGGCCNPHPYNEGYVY
# Chain of ELF1 (P32519 whole entry): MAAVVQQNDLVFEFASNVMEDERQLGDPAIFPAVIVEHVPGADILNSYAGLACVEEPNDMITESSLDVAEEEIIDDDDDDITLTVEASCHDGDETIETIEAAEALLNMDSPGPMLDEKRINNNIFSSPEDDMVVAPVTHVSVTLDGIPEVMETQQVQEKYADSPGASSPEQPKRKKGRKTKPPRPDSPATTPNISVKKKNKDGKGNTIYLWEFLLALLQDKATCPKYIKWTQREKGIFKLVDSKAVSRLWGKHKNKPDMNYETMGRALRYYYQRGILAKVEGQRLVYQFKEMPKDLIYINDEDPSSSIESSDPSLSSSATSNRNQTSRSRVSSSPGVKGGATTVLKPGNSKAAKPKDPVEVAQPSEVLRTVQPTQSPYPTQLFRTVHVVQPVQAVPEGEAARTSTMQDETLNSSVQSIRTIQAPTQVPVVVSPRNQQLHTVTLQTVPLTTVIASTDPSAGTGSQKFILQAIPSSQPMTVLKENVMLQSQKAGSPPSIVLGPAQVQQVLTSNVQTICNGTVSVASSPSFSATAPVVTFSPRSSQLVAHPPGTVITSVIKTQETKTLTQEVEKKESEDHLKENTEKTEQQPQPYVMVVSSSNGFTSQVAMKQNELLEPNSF
# Chain of ELF4 (Q99607 whole entry): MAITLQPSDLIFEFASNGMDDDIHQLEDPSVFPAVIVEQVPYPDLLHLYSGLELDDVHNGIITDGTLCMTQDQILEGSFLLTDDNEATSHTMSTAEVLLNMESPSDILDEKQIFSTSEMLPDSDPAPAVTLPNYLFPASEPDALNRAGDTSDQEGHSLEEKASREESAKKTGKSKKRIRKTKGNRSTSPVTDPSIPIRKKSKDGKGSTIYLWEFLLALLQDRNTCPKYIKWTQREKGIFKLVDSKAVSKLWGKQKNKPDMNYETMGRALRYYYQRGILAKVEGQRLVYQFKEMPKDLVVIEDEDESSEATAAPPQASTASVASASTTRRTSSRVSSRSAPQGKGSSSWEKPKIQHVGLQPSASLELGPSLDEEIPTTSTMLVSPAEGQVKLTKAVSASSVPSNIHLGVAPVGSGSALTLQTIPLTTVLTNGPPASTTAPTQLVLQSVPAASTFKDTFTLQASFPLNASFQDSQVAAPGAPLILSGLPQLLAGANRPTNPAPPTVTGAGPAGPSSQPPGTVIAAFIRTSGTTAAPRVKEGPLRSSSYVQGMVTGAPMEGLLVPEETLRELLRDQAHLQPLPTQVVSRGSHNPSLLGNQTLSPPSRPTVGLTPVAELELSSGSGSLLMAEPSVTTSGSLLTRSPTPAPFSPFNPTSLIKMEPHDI
# Chain of ETV5 (P41161 whole entry): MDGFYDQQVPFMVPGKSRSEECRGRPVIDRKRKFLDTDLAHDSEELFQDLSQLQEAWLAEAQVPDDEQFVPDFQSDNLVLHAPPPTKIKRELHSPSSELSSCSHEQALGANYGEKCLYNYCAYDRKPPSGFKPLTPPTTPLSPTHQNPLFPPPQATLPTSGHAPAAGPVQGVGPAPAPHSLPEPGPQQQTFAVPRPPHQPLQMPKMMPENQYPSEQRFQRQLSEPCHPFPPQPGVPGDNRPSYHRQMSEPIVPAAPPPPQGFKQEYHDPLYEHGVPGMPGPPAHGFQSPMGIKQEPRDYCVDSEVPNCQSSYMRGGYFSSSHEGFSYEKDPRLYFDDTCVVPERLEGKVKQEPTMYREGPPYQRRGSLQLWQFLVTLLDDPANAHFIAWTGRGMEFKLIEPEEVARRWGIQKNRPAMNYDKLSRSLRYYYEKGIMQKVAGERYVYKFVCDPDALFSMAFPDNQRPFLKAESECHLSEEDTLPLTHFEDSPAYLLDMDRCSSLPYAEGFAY
# Chain of HSF1 (Q00613 whole entry): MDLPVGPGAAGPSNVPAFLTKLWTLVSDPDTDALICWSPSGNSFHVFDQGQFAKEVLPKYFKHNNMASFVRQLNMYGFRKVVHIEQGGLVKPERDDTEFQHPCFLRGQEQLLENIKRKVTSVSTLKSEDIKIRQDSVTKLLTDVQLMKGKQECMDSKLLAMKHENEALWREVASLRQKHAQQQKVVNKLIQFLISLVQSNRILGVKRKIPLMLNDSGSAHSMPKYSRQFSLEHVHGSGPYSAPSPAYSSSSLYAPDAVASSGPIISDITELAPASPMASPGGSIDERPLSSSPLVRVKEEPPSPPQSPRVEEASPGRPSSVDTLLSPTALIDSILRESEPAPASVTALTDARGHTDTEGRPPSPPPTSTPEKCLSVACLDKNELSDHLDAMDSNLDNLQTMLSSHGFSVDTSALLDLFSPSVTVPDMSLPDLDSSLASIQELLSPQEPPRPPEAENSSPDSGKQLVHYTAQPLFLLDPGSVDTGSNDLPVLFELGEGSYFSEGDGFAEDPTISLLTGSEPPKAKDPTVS
sequence,measurement,setting,value
ATATAA,binding signal,FLI1,"1.15 fold enrichment (6-mer frequency, TF over GST control)"
same,binding signal,ELK1,"1.22 fold enrichment (6-mer frequency, TF over GST control)"
same,binding signal,GABPA,"1.2 fold enrichment (6-mer frequency, TF over GST control)"
same,binding signal,ERG,"1.15 fold enrichment (6-mer frequency, TF over GST control)"
same,binding signal,ELF1,"1.24 fold enrichment (6-mer frequency, TF over GST control)"
same,binding signal,EHF,"1.21 fold enrichment (6-mer frequency, TF over GST control)"
same,binding signal,SPI1,"1.1 fold enrichment (6-mer frequency, TF over GST control)"
same,binding signal,SPIB,"1.22 fold enrichment (6-mer frequency, TF over GST control)"
same,binding signal,ELK3,"1.25 fold enrichment (6-mer frequency, TF over GST control)"
same,binding signal,FEV,"1.15 fold enrichment (6-mer frequency, TF over GST control)"
same,binding signal,ETV5,"1.15 fold enrichment (6-mer frequency, TF over GST control)"
same,binding signal,HSF1,"1.34 fold enrichment (6-mer frequency, TF over GST control)"
same,binding signal,SPIC,"1.1 fold enrichment (6-mer frequency, TF over GST control)"
same,binding signal,ELF4,"1.18 fold enrichment (6-mer frequency, TF over GST control)"
same,binding signal,ELK4,"1.29 fold enrichment (6-mer frequency, TF over GST control)"
same,binding signal,ETV2,"1.24 fold enrichment (6-mer frequency, TF over GST control)"
same,binding signal,ELF3,"1.28 fold enrichment (6-mer frequency, TF over GST control)"
same,binding signal,CRX,"1.68 fold enrichment (6-mer frequency, TF over GST control)"
same,binding signal,ETV1,"1.16 fold enrichment (6-mer frequency, TF over GST control)"
